Source: PubChem (several laboratories)
m-calpain inh: blocks pig calpain II enzyme activity; AID 1236; 220,000 tested, 0.37% active; inhibition, % at 16 µM; purified calpain II, fluorogenic peptide substrate, 30 min;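 active means inhibition above about 50%, limit read from the data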
FAS-TE inh: inhibitors of human fatty acid synthase thioesterase domain; recombinant FAS-TE, OMFH fluorogenic substrate, fluorescence endpoint; inhibition, % at 15 µM; AID 602261; 360,000 tested, 0.67% active; P49327;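 active means compounds whose normalised, plate-corrected inhibition of enzyme fluorescence in the single-dose primary screen is 50% or more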;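 further: 0% = DMSO with enzyme and 100% = substrate without enzyme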
Target sequence (P49327 whole entry, looked up, the tested form may be a part): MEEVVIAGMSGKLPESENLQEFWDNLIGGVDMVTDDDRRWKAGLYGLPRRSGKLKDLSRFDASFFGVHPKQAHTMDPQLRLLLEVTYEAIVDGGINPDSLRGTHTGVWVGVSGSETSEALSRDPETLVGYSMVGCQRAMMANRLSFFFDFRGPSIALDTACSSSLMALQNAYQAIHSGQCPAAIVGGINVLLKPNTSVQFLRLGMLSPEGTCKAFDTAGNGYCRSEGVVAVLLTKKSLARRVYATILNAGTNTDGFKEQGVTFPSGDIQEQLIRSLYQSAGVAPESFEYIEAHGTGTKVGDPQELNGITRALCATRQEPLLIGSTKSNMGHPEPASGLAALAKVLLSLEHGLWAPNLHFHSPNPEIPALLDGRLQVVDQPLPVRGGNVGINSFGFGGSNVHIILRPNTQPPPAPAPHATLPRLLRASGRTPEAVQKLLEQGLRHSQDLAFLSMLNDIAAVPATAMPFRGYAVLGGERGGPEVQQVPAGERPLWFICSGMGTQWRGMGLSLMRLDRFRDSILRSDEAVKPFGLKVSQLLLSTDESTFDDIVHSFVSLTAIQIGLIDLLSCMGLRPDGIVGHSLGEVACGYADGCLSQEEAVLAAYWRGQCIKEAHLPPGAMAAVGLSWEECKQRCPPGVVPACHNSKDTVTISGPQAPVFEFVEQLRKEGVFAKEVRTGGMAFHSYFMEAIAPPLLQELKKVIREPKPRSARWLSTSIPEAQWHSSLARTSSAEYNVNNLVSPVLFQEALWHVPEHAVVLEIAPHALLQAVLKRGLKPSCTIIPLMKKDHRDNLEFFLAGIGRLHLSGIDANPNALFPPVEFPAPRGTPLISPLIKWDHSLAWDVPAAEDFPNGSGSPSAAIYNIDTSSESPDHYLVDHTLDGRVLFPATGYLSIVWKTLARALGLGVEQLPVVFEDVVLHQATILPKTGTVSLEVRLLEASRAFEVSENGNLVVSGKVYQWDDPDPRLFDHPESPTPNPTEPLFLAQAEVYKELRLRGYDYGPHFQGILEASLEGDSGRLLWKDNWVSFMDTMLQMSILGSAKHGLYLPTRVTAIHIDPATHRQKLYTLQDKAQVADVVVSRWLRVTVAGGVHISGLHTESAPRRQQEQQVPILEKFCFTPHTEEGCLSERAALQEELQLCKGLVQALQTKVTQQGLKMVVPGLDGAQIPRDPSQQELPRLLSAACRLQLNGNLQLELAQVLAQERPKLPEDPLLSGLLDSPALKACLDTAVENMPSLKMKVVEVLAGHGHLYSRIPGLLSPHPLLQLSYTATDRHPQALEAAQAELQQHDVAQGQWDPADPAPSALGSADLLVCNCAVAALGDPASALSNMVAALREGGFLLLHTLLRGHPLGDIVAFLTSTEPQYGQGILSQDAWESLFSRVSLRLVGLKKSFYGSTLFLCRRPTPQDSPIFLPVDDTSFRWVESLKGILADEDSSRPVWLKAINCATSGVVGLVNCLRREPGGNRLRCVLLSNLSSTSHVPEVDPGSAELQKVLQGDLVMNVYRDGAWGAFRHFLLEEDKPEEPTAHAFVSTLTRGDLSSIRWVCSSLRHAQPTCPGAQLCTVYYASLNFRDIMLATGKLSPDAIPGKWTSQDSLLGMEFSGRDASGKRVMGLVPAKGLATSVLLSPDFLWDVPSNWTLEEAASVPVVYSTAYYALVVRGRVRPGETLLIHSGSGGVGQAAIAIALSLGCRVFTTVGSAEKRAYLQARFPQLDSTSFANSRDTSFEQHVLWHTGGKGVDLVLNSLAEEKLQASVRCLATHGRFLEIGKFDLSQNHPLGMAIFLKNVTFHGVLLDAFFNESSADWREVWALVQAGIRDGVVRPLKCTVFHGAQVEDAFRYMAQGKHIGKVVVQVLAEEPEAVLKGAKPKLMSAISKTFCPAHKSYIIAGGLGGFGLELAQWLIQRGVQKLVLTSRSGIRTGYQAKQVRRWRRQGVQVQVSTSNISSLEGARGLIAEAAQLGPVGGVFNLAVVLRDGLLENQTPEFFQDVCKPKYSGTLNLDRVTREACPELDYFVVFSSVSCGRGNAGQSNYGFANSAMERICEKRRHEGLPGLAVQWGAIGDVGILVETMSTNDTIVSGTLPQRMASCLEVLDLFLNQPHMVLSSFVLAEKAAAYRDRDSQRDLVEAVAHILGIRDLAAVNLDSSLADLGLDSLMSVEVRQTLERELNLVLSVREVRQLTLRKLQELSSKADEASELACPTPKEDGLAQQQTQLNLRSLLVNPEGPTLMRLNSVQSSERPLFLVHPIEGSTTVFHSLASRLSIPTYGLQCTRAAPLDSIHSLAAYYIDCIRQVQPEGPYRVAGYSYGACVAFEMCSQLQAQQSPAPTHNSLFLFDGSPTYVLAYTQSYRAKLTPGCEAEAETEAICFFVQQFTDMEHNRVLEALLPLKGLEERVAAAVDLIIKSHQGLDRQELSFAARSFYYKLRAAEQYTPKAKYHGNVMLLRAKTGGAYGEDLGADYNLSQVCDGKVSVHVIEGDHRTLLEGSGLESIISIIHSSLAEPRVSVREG
beta cell repl: MIN6 beta-cell proliferation induction. 330,000 tested, 0.29% active. proliferation, % at 10 µM. MIN6 cells proliferation, ATPlite luminescence, 48 h; cells starved in 0.2% serum; 100% = growth in 10% serum;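 active means compounds whose signal lies at least 3.5 SD above the mean of all wells on their plate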;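 further: 0% = DMSO-treated cells in low-serum medium and 100% = 10% serum control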
Cardio protect: modulators protecting cardiomyocytes from myocardial damage; AID 588492; H9c2 cardiomyocytes, H2O2 injury protection, ATPLite, 2 h; 360,000 tested, 0.63% active; protection from H2O2 cell death, % at 20 µM;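 active means compounds giving at least 50% protection of heart cells from peroxide-induced death in the single-dose screen, raw or plate-pattern-corrected value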;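 further: 0% = DMSO wells with peroxide and 100% = DMSO wells without peroxide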
H9c2 TAG inh: inhibitors of triacylglycerol accumulation; H9c2 cells, Nile Red lipid (TAG) fluorescence; cells loaded with 200 µM oleic acid; inhibition, % at 12.5 µM; 230,000 tested, 0.66% active;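 active means pattern-corrected inhibition of lipid staining of at least 50% with the nuclear-stain viability signal not falling by more than 50%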;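 further: 0% = DMSO wells and 100% = triacsin C control wells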
aDG glyco act: increases alpha dystroglycan glycosylation. 360,000 tested, 0.22% active. Pro5-aDG cells, alpha-DG glycosylation AlphaScreen (IIH6); 0% Pro5, 100% B10-LARGE cell signal. activation, % at 10 µM;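 active means activation of at least 8% versus controls, or a plate z-score of at least 8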;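 further: Pro5 are CHO cells carrying HIG-tagged alpha-DG that lacks glycosylation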
FAS-TE inh conf: FAS thioesterase (human) inhibition, confirmation | 2,300 tested, 45% active | shares compounds with FAS-TE inh | inhibition, % at 15 µM | recombinant FAS-TE, OMFH fluorogenic substrate, fluorescence;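 active means compounds inhibiting the enzyme by at least 50% at 15 µM in any one of the replicates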;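 further: 0% = enzyme with DMSO only and 100% = wells lacking enzyme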
Active calls of the source: *; . = not tested or not shown. The list is not random: actives were taken first. Their share in the collection is about 2.3%.

SMILES	m-calpain inh	FAS-TE inh	beta cell repl	Cardio protect	H9c2 TAG inh	aDG glyco act	FAS-TE inh conf
O=C(CN1C(=O)c2cccc([N+](=O)[O-])c2C1=O)N1CCc2ccccc2C1	.	59*	.	3	-21	0	65*
CCN(C(=O)COC(=O)c1cc([N+](=O)[O-])ccc1N1CCOCC1)C1CCCCC1	.	86*	3	-2	-19	0	92*
COc1ccc(N(CC(=O)Nc2ccc(OC)cc2OC)S(=O)(=O)c2ccccc2)cc1	31	38	-3	7	-17	0	.
COc1cc(/C=C(/C#N)c2nc3ccccc3[nH]2)ccc1OCc1ccc(C(=O)O)o1	-17	-2	-1	0	.	0	.
O=c1[nH]c(C2CCCN(S(=O)(=O)c3cccc(Cl)c3)C2)nc2c1nnn2Cc1ccc2c(c1)OCCO2 (centres undefined)	.	54*	-4	4	.	0	16
Cc1cccc(C)c1NC(=O)C(c1cccc2ccccc12)n1c(=O)c(-c2cc3ccccc3[nH]2)nc2ccccc21 (centres undefined)	.	.	.	.	.	1	.
CCOC(=O)c1c(C)nc2cc(C)ccn12	1	-5	-1	3	.	0	.
COC(=O)C(N)Cc1ccc(Cl)cc1 (centres undefined)	.	-5	-1	12	4	0	.
CC(C)(C)c1ccc(C(=O)OCCNC(=O)c2c(Cl)nc3ccccn23)cc1	-15	66*	-3	-18	8	0	75*
O=C(COc1ncnc2ccccc12)Nc1ccc(Cl)c([N+](=O)[O-])c1	10	68*	-2	-4	-10	0	66*
Cc1ccc(S(=O)(=O)N(C)[C@H]2C[C@H]3c4[nH]c5ccccc5c4CCN3C[C@H]2[C@H](C)O)cc1	.	-2	.	-1	.	0	.
COc1ccccc1/C=C(\NC(=O)c1ccc(OC)c(OC)c1)C(=O)Nc1cc([N+](=O)[O-])ccc1C	-54	60*	-1	1	48	0	71*
Cc1c(C)c2ccc(OCC(=O)NCCCn3ccnc3)cc2oc1=O	.	0	4	-5	.	0	.
CCCNC(=O)c1onc(CSc2nc3ccccc3[nH]2)c1C(=O)NCCC	.	-5	-2	0	6	0	.
O=[N+]([O-])c1ccc(-c2nc(NCC3CCCO3)c3ccccc3n2)cc1 (centres undefined)	-2	60*	-4	-7	18	0	16
CCC(=O)N/N=C/c1ccc(-c2ccc([N+](=O)[O-])cc2)o1	-22	2	-1	8	-1	0	.
C=Cc1ccc(Cn2c(C)c(C(=O)NCc3cccc(C)c3)sc2=O)cc1	.	14	.	-1	-2	0	.
O=C1CN(C(=O)c2cc([N+](=O)[O-])ccc2Cl)C(c2ccccc2)c2cc(F)ccc2N1 (centres undefined)	2	86*	-1	6	.	0	88*
CCOc1ccc(-n2cc(C(=O)Nc3cccc(Cl)c3)c3cc(OC)c(OC)cc3c2=O)cc1	-85	59*	-3	2	33	1	19
Cc1cccc(C)c1NC(=O)CN(C)C(=O)c1ccccc1Sc1ccccc1C#N	.	-4	2	5	10	0	.
Cc1cccc(C(=O)OCC(=O)N2c3ccccc3CC2C)c1C (centres undefined)	.	26	.	-5	-9	0	.
Cc1c(C)n(CC(O)CSc2ccccc2)c2ccccc12 (centres undefined)	.	9	.	.	.	0	.
O=C(Nc1cc(F)ccc1F)C1CCCN1S(=O)(=O)c1cccc2nsnc12 (centres undefined)	.	0	1	5	.	0	.
Cc1ccc(S(=O)(=O)N2CCOCC2)cc1NC(=O)Cn1c(=O)ccn(Cc2ccccc2)c1=O	.	-3	.	2	-3	0	.
COC(=O)c1cc(NC(=S)NCc2ccc(Cl)cc2)cc(C(=O)OC)c1	36	51*	-5	-18	-5	0	36
Cc1cc(Cl)ccc1NC(=O)COC(=O)c1cc([N+](=O)[O-])ccc1N1CCOCC1	.	77*	2	4	-66	0	79*
